Results on 96 molecules are retold here after PubChem BioAssay AID1376 (SRMLSC, 2008).

Broadly, the inhibition is the drop in the measured response relative to a control, in per cent.

In all, about 220,000 compounds went through this assay and about 530 (0.24%) were called active. The list comes from a sample in which actives are over-represented; it also holds similar structures and randomly drawn compounds. Entries with a potency or affinity are not part of this list. A number with no mark means an inactive call. Cut-off read from the data, not from the text of the source: active = inhibition above about 13%; inconclusive = no clear call, values can overlap the other calls; inactive = below that.

Chain of Bifunctional protein GlmU (Mycobacterium tuberculosis (strain ATCC 25618 / H37Rv)) (P9WMN3 whole entry, looked up): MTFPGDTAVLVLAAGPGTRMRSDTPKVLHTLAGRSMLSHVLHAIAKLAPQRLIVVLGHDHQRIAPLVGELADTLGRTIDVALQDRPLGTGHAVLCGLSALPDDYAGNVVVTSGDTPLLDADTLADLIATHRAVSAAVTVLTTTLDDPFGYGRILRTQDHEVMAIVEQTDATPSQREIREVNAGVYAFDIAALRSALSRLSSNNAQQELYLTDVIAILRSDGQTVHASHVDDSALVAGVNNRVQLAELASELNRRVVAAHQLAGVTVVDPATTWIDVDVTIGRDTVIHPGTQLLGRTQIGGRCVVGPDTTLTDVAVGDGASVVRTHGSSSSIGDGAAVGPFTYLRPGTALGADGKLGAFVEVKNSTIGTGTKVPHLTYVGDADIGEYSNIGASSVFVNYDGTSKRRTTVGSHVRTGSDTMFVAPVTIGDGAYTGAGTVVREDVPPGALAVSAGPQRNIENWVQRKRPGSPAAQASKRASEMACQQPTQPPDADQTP

This assay has as its target Bifunctional protein GlmU (Mycobacterium tuberculosis (strain ATCC 25618 / H37Rv)) (UniProt P9WMN3). Description: inhibition of mycobacterial GlmU enzyme – biochemical, glucosamine-1-phosphate acetyltransferase (AID 1376).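 Note: 0% = complete reaction with vehicle and 100% = reaction without substrate.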 To be noted: M. tuberculosis GlmU acetyltransferase enzyme assay; stronger effect = higher value;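 tested at 30 µM in the primary screen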.
Take `COCCn1nnnc1C(C(C)C)N(Cc1cccnc1)Cc1cc2cc(OC)ccc2[nH]c1=O` (stereo unspecified): the inhibition was 0.94%.
The same measure for `Cc1cc(Br)ccc1SCC(=O)OCC(=O)Nc1ncc(C(F)(F)F)cc1Cl`: 1.65%; for `CSc1ccc(C(=O)C2CCCN(Cc3cnc(SC)nc3)C2)cc1` (stereo unspecified): -1.56%.
Turning to `COC(=O)CNC(=O)C1Nc2ccccc2C2C=CCC12` (stereo unspecified), the inhibition was 3.22%.
Next, `O=C(NNC(=S)NC(=O)c1cccnc1)c1ccc(Cl)cc1`: -3.46%; `CC(C)N(Cc1ccccc1)C(=O)Cn1c(=O)cnc2ccccc21`: -0.29%; `O=C1Nc2ccccc2/C1=N\N=C\c1ccc(O)c(O)c1`: 15% (active).
Consider `OCC1(CCc2ccccc2)CCN(Cc2c(F)ccc(F)c2F)CC1`, for which the inhibition was 3.84%.
`CC(=O)Nc1cccc(NC(=O)CSc2ccc(C(F)(F)F)cc2[N+](=O)[O-])c1`: the inhibition was 1.81%.
Next, `O=C(Nc1ccccc1)c1ccc2nc(-c3ccco3)c(-c3ccco3)nc2c1`: 2.41%; `Cc1ccccc1NC(=O)C(C)n1c2ccccc2c2nc(=O)cc(C)n21` (stereo unspecified): -3.29%.
Next, `O=[N+]([O-])c1cccc(/C=N/n2c(COc3ccccc3)n[nH]c2=S)c1`: 9.99%.
Next, `CC(C)CC(OC(=O)c1ccco1)C(=O)NC1CCCCC1` (stereo unspecified): 14.8% (active); `CC1CCc2c(sc3ncn(Cc4ccc(C(=O)O)cc4)c(=O)c23)C1` (stereo unspecified): -5.17%.
With `N#CC(C#N)=Cc1cccn1-c1ccc(C(=O)O)cc1`, the inhibition is 13.8% (active).
Turning to `C/C(Cl)=C/Cn1c(NCCCn2ccnc2)nc2c1c(=O)[nH]c(=O)n2C`, the inhibition is -3.26%.
For `CC(C)(C)C1CCC(=NNC(=O)CC(=O)NCc2ccccc2)CC1` (stereo unspecified), the inhibition was 0.32%.
The same measure for `O=C(CSc1nc2ccccc2n1CCc1ccccc1)c1ccc(O)c(O)c1`: 23.3% (active); for `CCCOP(=O)(c1ccccc1)c1ccccc1`: 0.12%.
For the molecule `O=C(O)CC(C(=O)O)N1C(=O)/C(=C/C=C/c2ccco2)SC1=S` (stereo unspecified), the inhibition was 17.9% (active).
Regarding `COc1ccc(C2CC(c3ccccc3)=NN2C(=O)c2cccs2)cc1` (stereo unspecified), the inhibition is 0.55%.
In the case of `NC(=O)c1ccccc1NC(=O)CS(=O)(=O)Cc1ccccc1`, the inhibition was 14.6% (active).
Next, `OCCN1CCN(c2ncnc3sc(-c4ccccc4)cc23)CC1`: 0.73%; `COc1ccc(/C=C(\C)c2nc(C)c(-c3ccccc3)c(=O)[nH]2)cc1`: 4.53%; `Cc1ccc(NS(=O)(=O)c2ccc(C3CCCCC3)cc2)cc1`: -5.89%.
The same measure for `Cc1c(Cl)cccc1NS(=O)(=O)c1ccc2c(c1)C1C=CCC1C(c1ccc(C(=O)O)cc1)N2` (stereo unspecified): 23.6% (active); for `O=C(CCC1CCCCC1)Nc1c2c(nn1-c1ccc(F)cc1)CS(=O)C2` (stereo unspecified): -0.99%; for `Cc1ccc(CNC(=O)CCS(=O)(=O)c2ccc(C)cc2)cc1`: -0.32%.
Next, `CNC(=S)N1CCN(C(=O)c2ccco2)CC1`: 2.06%; `CC(C)C(NC(=O)C1CCC(C(C)(C)C)CC1)C(=O)NCc1cccnc1` (stereo unspecified): 5%; `COCCNC(=O)C1c2ccccc2C(=O)N(CCOC)C1c1ccc(F)cc1` (stereo unspecified): 1.96%.
As for `CC(=O)Nc1ccc(/C(C)=N/NC(=O)c2ccncc2)cc1`, the inhibition is 1.93%.
The same measure for `COc1ccc(OCC(=O)c2c(O)c3ccccc3oc2=O)cc1`: 13.8% (active).
Regarding `COc1ccccc1NC(=O)c1cccc(S(=O)(=O)N2CCOCC2)c1`, the inhibition was 0.03%.
The same measure for `Cc1ccc(-n2ncc3c(=O)[nH]c(SC(C)C)nc32)cc1`: -6.03%.
Next, `O=C(CN1C(=O)CCC1=O)NNc1ccc2ccccc2c1`: -8.95%.
With `CC1CCCCN1CCNC(=O)CN1C(=O)COc2ccccc21` (stereo unspecified), the inhibition was -1.43%.
Turning to `Oc1ccc(N=Nc2c(O)ccc3ccccc23)cc1`, the inhibition is 0.98%.
The same measure for `COCCNC(=O)COC(=O)c1[nH]c(C)c(C(C)=O)c1C`: -0.47%; for `Cc1cc(N=NC(=O)c2ccccc2)ccc1O`: 1.4%.
Next, `O=C(O)c1ccccc1-c1ccccc1C(=O)Nc1cccc(Br)c1`: 0.35%; `O=C1CC(N(O)c2ccccc2)C(=O)N1Cc1ccccc1` (stereo unspecified): 8.24%; `CCCc1c(C)c(C#N)c2nc3ccccc3n2c1NCCCN1CCOCC1`: 11.7%.
Next, `Cc1sc2nc(CN3CCC(C)CC3)nc(Cl)c2c1C`: -6.88%.
Turning to `c1ccc(CSc2nnc(-c3ccco3)n2Cc2ccco2)cc1`, the inhibition is 13% (active).
The same measure for `CCC(C)(C(=O)NC1CCCCC1)N(C(=O)c1ccccn1)c1ccccc1` (stereo unspecified): 2.61%.
The same measure for `COc1ccc(Cl)cc1N(C(C)C(=O)NC1CCCC1)S(C)(=O)=O` (stereo unspecified): -1.06%; for `O=C(Nc1ccccc1)c1ccc2snnc2c1`: -0.53%.
Turning to `O=C(c1ccccc1)c1ccccc1C(=O)N1CCOCC1`, the inhibition was -1.73%.
Next, `C/C(=N\NC(=O)c1cccc(Cl)c1)c1cccc(NC(=O)c2ccco2)c1`: 4.79%.
Next, `CC(C)Oc1ccc(C2CCC(=O)NC2=O)cc1` (stereo unspecified): 13.8% (active).
In the case of `CCC(C)(C)n1nnnc1CN1CCC(n2c(C)nc3cc(C(F)(F)F)ccc32)CC1`, the inhibition is 2.13%.
The same measure for `Cc1cccc(-c2c3c(=O)n(C)c(=O)n(C)c3c3cccnn23)c1`: -0.55%.
Regarding `Cc1ccc(Sc2ccc(/C=C3/C(=O)NN(c4ccccc4)C3=O)o2)cc1`, the inhibition is 4.6%.
As to `CCOc1ccc(/C=C2/SC(=O)NC2=S)cc1`, the inhibition is -3.11%.
Next, `CCOc1ccc(NC(=O)Nc2cc(C(C)C)ccc2C)cc1`: 14.6% (active).
The same measure for `N#Cc1ccc(N=c2ssnc2Cl)cc1`: 18.4%; for `Cc1c(Cl)c([N+](=O)[O-])nn1CCCC(=O)Nc1cccc(Cl)c1Cl`: -3.35%; for `CCc1ccc(NC(=O)CSCCN2C(=O)c3ccccc3C2=O)cc1`: -2.41%.
The same measure for `N#Cc1c(Nc2ccccc2Cl)s[nH]c1=O`: 0.08%; for `O=C(O)C[C@@H]1C(=O)O[C@@H]2C(COC(=O)c3cc(O)c(O)c(O)c3)O[C@@H](OC(=O)c3cc(O)c(O)c(O)c3)[C@@H](OC(=O)c3cc(O)c(O)c4c3[C@H]1[C@H](O)C(=O)O4)[C@H]2OC(=O)c1cc(O)c(O)c(O)c1` (stereo partly specified): 67.3% (active).
For the molecule `C=CCOc1ccc(Br)cc1/C=N/O`, the inhibition was -4.35%.
Next, `CCn1c(-c2ccc(N)cc2)nc2ccccc21`: 4.62%; `COc1ccc(-c2c3c(=O)n(C)c(=O)n(C)c3cn2-c2cccc(OC)c2)cc1`: 14% (active); `O=C(N/N=C/C1=Cc2ccccc2OC1)c1ccncc1`: -1.23%.
As for `CCCc1ccc(C(=O)NNc2cc(Cl)ccc2Cl)cc1`, the inhibition was 2.48%.
With `CC(=O)Nc1ccccc1C(=O)C(=O)Nc1ccc(C)c(C)c1`, the inhibition was -3.19%.
With `CCOC(=O)c1cc(-c2ccc(F)cc2)n(CC(=O)Nc2nccs2)c1C`, the inhibition is -5.76%.
Next, `Cc1ccc(-n2c(C)cc(/C=C3/C(=N)N4C(c5ccccc5)=CSC4=NC3=O)c2C)cc1`: 7.47%; `CCOc1ccc(Nc2nc3ccccc3c(=O)s2)cc1`: 13.8% (active); `Cc1cc(/C=C2/C(=N)N3C(c4ccccc4)=CSC3=NC2=O)c(C)n1-c1ccccc1`: -4.29%.
With `CNC(=O)c1ncoc1-c1ccc(Cl)cc1`, the inhibition is -1.29%.
Next, `O=C1NN(c2ccccc2)C(=O)/C1=C\c1ccc(-c2cc([N+](=O)[O-])ccc2O)o1`: 9.4%.
Next, `CC1=CC(C)(C)N2C(=O)C3(C(C#N)=C(N)OC4=C3C(=O)CCC4)c3c(C)c(C)cc1c32` (stereo unspecified): 0.73%; `O=C(Nc1ccncc1)C1CCCN(S(=O)(=O)c2cccc3cccnc23)C1` (stereo unspecified): -3.59%.
The same measure for `Cc1ccc(NC(=O)Cc2sc(C)nc2-c2ccc(C)cc2)cc1`: -0.58%; for `O=C(O)c1ccc2c(c1)N(Cc1ccccc1)C(=O)c1ccccc1S2`: -0.29%.
Turning to `CC(C)C1NC(=S)N(C2CCCCC2)C1=O` (stereo unspecified), the inhibition was 1.15%.
For `C=C(C)C(=O)Nc1cccc(C2=NOC3(C2)C[C@@H](C(N)=O)N(C(=O)CC(c2ccccc2)c2ccccc2)C3)c1` (stereo partly specified), the inhibition was 14.4% (active).
Consider `COc1ccc(/C=N/NC(=O)c2ccc(CN3C(=O)c4cccc5cccc3c45)cc2)cc1O`, for which the inhibition is -5.54%.
For the molecule `CCn1c(C)nc2cc(C(=O)N/N=C/c3cccc(OC)c3O)ccc21`, the inhibition is 1.22%.
The same measure for `COc1ccc(-c2ccc(OC)c([C@H]3[C@H]4C=CC[C@@H](C)[C@@H]4C(=O)N3Cc3ccccc3)c2)cc1C`: 1.44%.
Take `Cc1ccc(N2C(=O)CSCC2=O)cc1`: the inhibition is -0.48%.
As to `COc1ccc(CNC(=O)CCSCc2cccc(Cl)c2)cc1`, the inhibition was 3.22%.
The same measure for `CN(C)c1nc(OCCNC(=O)Nc2ccccc2)nc(N2CCCCC2)n1`: 1.41%; for `CS(=O)(=O)N(CC(=O)Nc1cccc(F)c1)c1cccc([N+](=O)[O-])c1`: 2.56%.
Next, `O=C(CCc1nc2ccccc2c(=O)[nH]1)OCc1ccc(Cl)cc1Cl`: -1.63%; `CC(C)CCNC(=O)CCCOc1cc(=O)n(C)c2ccccc12`: 4.37%.
As for `COc1ccccc1CCNC1CCC(C)CC1` (stereo unspecified), the inhibition was 1.25%.
The same measure for `O=C(Nc1cccc(O)c1)c1cc2nc(-c3ccccc3)cc(-c3ccccc3)n2n1`: 1.52%; for `COc1ccc(C2C(C(C)=O)=C(O)C(=O)N2c2cccnc2)c(OC)c1` (stereo unspecified): 12.9% (active); for `Cc1cc(C)n2c(SCCN3C(=O)c4ccccc4C3=O)nnc2n1`: 0.6%.
Next, `O=C(NCCO)C(c1ccccc1)c1ccccc1`: -1.82%.
`Cc1ccc(C=C2C(=O)c3ccccc3C2=O)o1`: the inhibition is 2.45%.
As for `CCc1nc2ccccc2[nH]1`, the inhibition was -1.65%.
The same measure for `CC(C(=O)Nc1ccc(S(=O)(=O)N2CCCCC2)cc1)N1CCN(c2ccccn2)CC1` (stereo unspecified): 0.72%.
